# Screening results as filed in PubChem BioAssay.
# MRP resist rev: reverses drug resistance mediated by MRP; differential viability (reversal), % at 10 µM; H69AR cells + 2 uM doxorubicin, CellTiter-Glo, 72 h; 0.04% of 85,000 active;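 active = viability drop by adding the cancer drug above about 55%, with treated viability meeting a 40% cutoff, limit read from the data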;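 also: larger differential means the compound sensitizes cells more to doxorubicin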
# MRP1 act: activates MRP-1; 0.61% of 140,000 active; AID 799; viability increase, % at 10 µM; H69AR cells + doxorubicin, viability rescue, CellTiter-Glo;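 active = viability gain under doxorubicin at or above a set limit, the compound median plus 3 SD, cut at about 4.7% in these data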;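 also: MRP-1 overexpressing cells given doxorubicin 25 µM after compound pretreatment; 18-22 h compound pretreatment then 72 h with doxorubicin before readout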
# Hits are given with their value; - = inactive; . = no result given. An excerpt weighted towards active compounds, which were near 0.65% of everything screened.
SMILES,MRP resist rev,MRP1 act
Cc1nn(Cc2ccccc2)c(C)c1NC(=O)c1cccs1,.,-
COc1ccc(C(=O)NCc2nnc(SCC(=O)Nc3nc4ccc(C)cc4s3)o2)cc1OC,.,-
CCCS(=O)(=O)N1CCN(Cc2ccc3c(c2)c2ccccc2n3CC)CC1,.,-
COc1ccc(/C=N/Nc2cc(C)nc(-n3nc(C)cc3C)n2)cc1,.,9.1
COc1ccc(-n2c(SC3CCOC3=O)nc3ccccc32)cc1 (stereo not given),-,-
N/C(Cc1ccccc1)=N\OC(=O)c1cccc2ccccc12,.,-
CCNc1oc(-c2ccc(OC)cc2)nc1S(=O)(=O)c1ccc(Br)cc1,-,-
CC1=C(C(=O)OCC(C)C)C(c2cccc(F)c2)N2C(=O)C(C)SC2=N1 (stereo not given),-,-
CN1CCN(C(=S)NCCc2ccccc2)CC1,.,-
CCc1nccn1C(=O)c1cnn2c(C(F)F)cc(-c3ccc(C)cc3)nc12,.,6.0
O=C(Nc1ccon1)c1cc2c(s1)CCCCCC2,-,-
O=C(Cn1c(=O)c2c(ncn2Cc2ccccc2)n(Cc2ccccc2)c1=O)N1CCc2ccccc21,-,5.3
O=C1[O][Bi][O]c2ccccc21,-,.
NNC(=O)CNC(c1ccccc1)c1cc(Br)ccc1NC(=O)c1cccc(Cl)c1 (stereo not given),.,11
COc1ncnc2c1oc1nc(CC(C)C)c3c(c12)CCCC3,-,7.2
Cc1nn(C)c(C)c1NC(=O)CSc1nc(-c2ccccc2Cl)nc2c1cnn2-c1ccccc1,-,-
COc1ccccc1-c1cc(SC)c(C#N)c(=O)o1,.,-
CC1=NN(C(=O)c2ccc(Cn3nc(C)c(Br)c3C)cc2)C(O)(C(F)(F)F)C1 (stereo not given),.,5.2
CC(C)Cc1nc2oc3c(N4CCN(C)CC4)ncnc3c2c2c1CCCC2,-,-
CC1(C)Cc2c(sc3nnn(Cc4ccccc4)c(=O)c23)CO1,.,-
COc1ccc(/C=N/NC(=O)c2ccc(O)cc2O)cc1CSc1ccccn1,.,-
CCOCCCNS(=O)(=O)c1ccc(-n2cnnn2)c(OC)c1,-,-
Cc1noc(C)c1COc1ccc(C(=O)OCC(=O)Nc2cccc(S(=O)(=O)N3CCOCC3)c2)cc1,.,-
c1ccc(OCc2nnnn2-c2ccccc2)cc1,.,-
O=C(c1ccco1)N1CCN=C1SCc1ccc(F)cc1,-,6.0
SMILES,MRP resist rev,MRP1 act
CCc1ccc(OCC(=O)NC(NC(=S)Nc2ccc(Cl)cc2)C(Cl)(Cl)Cl)cc1 (stereo not given),.,-
N#Cc1nc(COc2ccccc2)oc1N1CCCCCC1,-,6.3
Cc1ccc(-c2csc(NC(=O)C3=COCCO3)n2)cc1,.,-
c1ccc(N2CCN(c3ccccc3)C2c2cccnc2)cc1,60,-
O=C(CSc1nc2ccccc2n1-c1ccccc1)Nc1ncc(Cl)cc1Cl,.,-
Oc1c(C(c2cccs2)N2CCN(c3cccc(Cl)c3)CC2)sc2ncnn12 (stereo not given),-,10.9
CC(=O)N1CCN=C1SCc1cccc(C(F)(F)F)c1,-,-
COc1ccccc1C(=O)Nc1ccc2c(c1)OCO2,-,-
COc1ccc2c(c1)c1nc3ccccc3nc1n2CCCN1C(=O)c2ccccc2C1=O,.,-
O=C(Nc1ccon1)c1cc2c(s1)CCCC2,-,4.8
CC1CCc2c(sc3nc(CSc4ncn[nH]4)[nH]c(=O)c23)C1 (stereo not given),.,17.9
C=CCNC(=O)c1c(Cl)nc(C)c([N+](=O)[O-])c1C,.,-
CC1=NN(C(=O)c2ccc(Cn3nc(C)c([N+](=O)[O-])c3C)cc2)C(O)(C(F)(F)F)C1 (stereo not given),.,-
COc1ccc(C2CC(c3ccc(Br)cc3)Nc3nc(N)nn32)cc1 (stereo not given),-,-
CCCOc1ccc(CSc2ncn[nH]2)cc1,-,7.4
COc1ccc(C(CC(=O)c2ccc(C)cc2)C(C#N)C#N)cc1OC (stereo not given),.,-
CCc1nnc(NC(=O)c2ccc(COc3ccccc3)o2)s1,-,-
CC(=O)Oc1c(C)cc(Cl)cc1C(=O)Nc1ccc([N+](=O)[O-])cc1Cl,.,-
CCc1ccc(C(=O)CSc2ncn[nH]2)cc1,-,-
Cc1nn(C(=O)CCCC(=O)n2nc(C)c(Cl)c2C)c(C)c1Cl,-,.
CCNC(=O)NC(=O)COC(=O)CCCSc1nc2ccccc2s1,.,-
COc1ccc(CNC(=S)NCc2ccc(OC(C)C)cc2)cc1,.,-
O=C(c1sc2cc(F)ccc2c1Cl)N1CCN(c2ccccc2)CC1,.,-
CCN1CCc2c(sc(NC(=O)Nc3ccc(Cl)c(Cl)c3)c2C(N)=O)C1,.,-
Cc1ccc(S(=O)(=O)N2CCCC(c3nc(-c4ccc(C)o4)no3)C2)cc1 (stereo not given),-,-
SMILES,MRP resist rev,MRP1 act
Cc1cc(/C=C2\SC(=S)NC2=O)c(C)n1C,.,5.5
COC(=O)CC1SC(=O)NC1=Nc1ccc(O)cc1 (stereo not given),-,-
COc1ccccc1/C=C1\SC(=S)N(Nc2nc(C)cc(C)n2)C1=O,.,-
Cc1ccc(/C=C2\SC(=S)N(CCCC(=O)Nc3ccccn3)C2=O)cc1,.,6.8
COc1cc(NS(=O)(=O)c2ccc(N/C=C(\C#N)c3nc4cc(Cl)ccc4o3)cc2)nc(OC)n1,.,4.9
CCOC(=O)C1=C(C)N=c2s/c(=C\c3ccc(OC(C)=O)c(OCC)c3)c(=O)n2C1/C=C/c1ccccc1 (stereo not given),.,-
FC(F)(F)c1cc(-c2ccco2)nc(NCCc2ccccc2)n1,-,-
COCCOC(=O)C1=C(C)N=C2SCCC(=O)N2C1c1ccc(C(=O)OC)cc1 (stereo not given),-,-
CCOc1ccc(NS(=O)(=O)c2cc(NC(=O)c3cccc(C)c3)ccc2Cl)cc1,.,-
Clc1ccc(OCc2nnnn2-c2ccccc2)cc1,.,7.3
CCN(CC)CCN(Cc1cc2cc(C)ccc2[nH]c1=O)C(=S)NCc1ccco1,.,-
CC12CCC(c3nnc(SCc4ccc(Cl)cc4)nc31)C2(C)C (stereo not given),-,5.7
C=CCn1c(SCC(=O)Nc2cccnc2Cl)nnc1-c1ccccc1F,.,-
CCN(c1ccccc1)S(=O)(=O)c1cc(C(=O)Oc2ccc3c(C)cc(=O)oc3c2)ccc1C,.,-
CCN(CC)CCN(Cc1cc2cc(C)cc(C)c2[nH]c1=O)C(=S)NCc1ccco1,.,23
N#Cc1nc(COc2ccccc2)oc1N1CCCC1,.,5.0
Cc1ccc(NC(=O)/C=C\C(=O)NCC(=O)O)cc1C,.,-
Cc1nc2sc(C(c3ccc(Cl)cc3)N3CCN(c4ccccc4F)CC3)c(O)n2n1 (stereo not given),-,-
COc1ccc(CCN=C(N)NS(=O)(=O)c2ccc3ccccc3c2)cc1,.,-
CSc1nc2sc3c(c2c(=O)[nH]1)CCC(C)C3 (stereo not given),-,-
CCCN(CCC)C(=O)C[n+]1cccc(/C=N/O)c1,.,-
O=C(NNC1=C(C(=O)C(F)(F)F)CCC1)c1cccc(Cl)c1,-,6.5
COc1cccc(/C=C2\SC(=O)N(CCC(=O)NNC(=O)c3ccccc3Cl)C2=O)c1,.,-
CC(C)Oc1ccc(CSC(=N)N)cc1,.,7.9
Clc1ccc(OCc2nc(-c3ccccn3)n[nH]2)cc1,-,-
SMILES,MRP resist rev,MRP1 act
O=C(OC1CCc2ccccc2C1=O)c1ccccc1O (stereo not given),-,13.5
CCCCCOc1ccc(OC(=O)c2ccncc2)cc1,-,-
COc1ccc(C2CC(c3cccc(Cl)c3)n3nc(N)nc3N2)cc1 (stereo not given),-,-
O=C(NC(=S)NCc1ccccc1)c1ccccc1F,.,-
CNC(=S)Nc1ccc(C)cc1,.,10.9
O=C(NNC1=C(C(=O)C(F)(F)F)CCC1)c1ccc(Cl)cc1,-,6.4
Cc1ccc(C)c(N2CCN(C(=O)Cc3ccc(-n4c(=O)[nH]c5ccsc5c4=O)cc3)CC2)c1,.,9.6
